# Source: PubChem BioAssay (NCATS)
# Values without a mark were called inactive. Results filed as inconclusive are left out. A call without a number means that no potency is given here. Activity calls are given as the source filed them. The call rests on the fitted dose curve; in most records, active means well fitted curve in the direction sought with a large enough effect; inconclusive means small, poorly fitted or top-dose-only effect, or another doubt; inactive means no such curve, though single readings can be large; an effect the other way counts as inactive or inconclusive.
# Columns and labels:
# [1] = molecular target: Glutathione peroxidase 1 (Homo sapiens) (UniProt P07203); test: Primary qHTS Assay for Inhibitors of Recombinant Selenoprotein Glutathione Peroxidase 1 (GPX1) (AID 1845191); further: nearly all actives have a fitted effect of over 65% in size; further: potency means the concentration at half of the fitted maximal effect
# How it was run: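 GR-coupled readout: NADPH consumption tracked by fluorescence, ex 340/em 450 nm, at t=0 and after 15 min at RT. Final mix 10 nM GPX1, 1 mM GSH, 0.5 mM CHP, 0.5 mM NADPH, 100 nM GR, 0.01% BSA, following 30 min enzyme–compound preincubation.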
# [2] = molecular target: Phospholipid hydroperoxide glutathione peroxidase GPX4 (Homo sapiens) (UniProt P36969); test: Primary qHTS Assay for Inhibitors of Recombinant Selenoprotein Glutathione Peroxidase 4 (GPX4) (AID 1845192); further: nearly all actives have a fitted effect of over 65% in size; further: potency means the concentration at half of the fitted maximal effect; on activity change, negative = inhibition: series mostly up to about 50 µM
# How it was run: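 Steps: GPX4 plus compound, 30 min RT; add GR/GSH/NADPH master mix; start with cumene hydroperoxide; read 340/450 nm fluorescence at 0 and 15 min. Finals were 200 nM GPX4, 1 mM GSH, 0.5 mM CHP, 0.5 mM NADPH, 100 nM GR.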
# [3] = molecular target: Luciferin 4-monooxygenase (Photinus pyralis) (UniProt P08659); test: Primary firefly luciferase (FLuc) qHTS assay for identification of artifact compounds. (AID 1845220); further: nearly all actives have a fitted effect of over 60% in size; further: potency means the concentration at half of the fitted maximal effect; on activity change, negative = inhibition: series mostly up to about 54 µM
# How it was run: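 D-luciferin and ATP (10 uM each, final) in Tris acetate buffer pH 7.6 were incubated with compounds for 15 min at room temperature. The reaction was started with 10 nM Photinus pyralis luciferase and luminescence read after 5 min. Percent inhibition was fitted to a 4-parameter Hill equation.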
# [4] = Primary fluorescence-based thiol-reactive (MSTI) qHTS assay for identification of artifact compounds. (AID 1845221); further: nearly all actives have a fitted effect of over 65% in size; further: potency means the concentration at half of the fitted maximal effect;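 on activity change, negative = thiol reactive: series mostly up to about 54 µM; thiol-reactive compounds lower the probe fluorescence signal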
# How it was run: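 qHTS titration of compound; 4 uM MSTI, PBS pH 7.4, 2% DMSO; 1 h RT, dark; fluorescence 525/598 nm; normalized to Acetyl-MSTI and MSTI; 4-parameter Hill fit.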
# [5] = system: Nanoluciferase (engineered Oplophorus gracilirostris luciferase); test: Primary Nanoluciferase (NLuc) qHTS assay for identification of artifact compounds. (AID 1845222); further: series mostly up to about 54 µM
# How it was run: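 Diluted conditioned medium from NLuc-expressing S16 cells treated with compounds for 15 min at room temperature, then Nano-Glo substrate added; luminescence read after 5 min. Percent inhibition versus no-enzyme and DMSO controls fitted to 4-parameter Hill equation.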
# [6] = Primary redox qHTS assay for identification of artifact compounds. (AID 1845223)
# How it was run: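 Redox-cycling detection via DTT (250 uM final) oxidation coupled to Amplex Red (25 uM)/HRP (250 mU/mL) in HBSS. 15 min preincubation plus 30 min after DTT, room temperature. Ex/Em 525/598 nm; 4-parameter Hill fit against DMSO and 10 uM DA3003.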
# Sequence of Phospholipid hydroperoxide glutathione peroxidase GPX4 (Homo sapiens) (P36969 whole entry, looked up): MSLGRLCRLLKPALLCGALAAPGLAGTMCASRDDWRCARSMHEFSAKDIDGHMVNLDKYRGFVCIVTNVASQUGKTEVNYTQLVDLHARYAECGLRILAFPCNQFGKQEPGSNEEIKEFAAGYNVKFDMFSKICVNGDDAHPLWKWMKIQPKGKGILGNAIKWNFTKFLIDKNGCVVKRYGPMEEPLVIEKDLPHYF
# Sequence of Glutathione peroxidase 1 (Homo sapiens) (P07203 whole entry, looked up): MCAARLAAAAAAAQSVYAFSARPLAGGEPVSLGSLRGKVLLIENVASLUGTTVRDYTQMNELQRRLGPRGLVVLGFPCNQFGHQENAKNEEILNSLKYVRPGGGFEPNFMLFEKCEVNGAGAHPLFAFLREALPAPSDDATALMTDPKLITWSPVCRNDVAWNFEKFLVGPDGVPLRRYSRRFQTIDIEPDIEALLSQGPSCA
SMILES,Potency [1],Potency [2],Potency [3],Potency [4],Potency [5],Potency [6],"activity change, negative = inhibition [3]","activity change, negative = thiol reactive [4]","activity, negative = inhibition [5]",redox activity (% of DA3003) [6]
Cc1cc(F)ccc1-c1nc(NCCN=C(N)NC#N)nc2c1ccc(=O)n2-c1c(F)cccc1F,20.2 µM (active),22.7 µM (active),inactive,inactive,inactive,inactive,,,,
C=C[C@](C)(O)CC[C@H]1C(C)=CC(=O)[C@H]2C(C)(C)CCC[C@]12C,inactive,inactive,inactive,inactive,inactive,inactive,,,,
CC(=O)O[C@@H]1[C@@H](O)[C@H](O[C@@H]2[C@@H](O)[C@@H](O)[C@H](O[C@H]3[C@H](O[C@H]4[C@H](O[C@H]5CC[C@@]6(C)C(CC[C@]7(C)C6CC=C6[C@@H]8CC(C)(C)CC[C@]8(C(=O)O)CC[C@]67C)[C@]5(C)CO)O[C@H](CO)[C@@H](O)[C@@H]4O)OC[C@@H](O)[C@@H]3O)O[C@H]2C)OC[C@H]1O (some centres not stated),inactive,inactive,,,,,-4.72% [at 11.6 µM],377% [at 11.5 µM],1.48% [at 11.6 µM],0.129% [at 11.5 µM]
Nc1nccc(-c2c(-c3ccc(F)cc3)ncn2C2CCCCC2)n1,inactive,inactive,inactive,inactive,inactive,inactive,,,,
C=CCC1=C[C@]2(OC)[C@H](C)[C@@H](c3ccc4c(c3)OCO4)O[C@]2(OC)CC1=O,inactive,inactive,inactive,inactive,inactive,inactive,,,,
N[C@@H]1c2cccnc2[C@H](OC(=O)N2CCC(n3c(=O)[nH]c4ncccc43)CC2)CC[C@H]1c1cccc(F)c1F,inactive,inactive,inactive,inactive,inactive,inactive,,,,
C=C(C)C(=O)O[C@H]1C[C@@](C)(O)C2(O)CCC(C)(/C=C3/OC(=O)C(COC)=C31)O2 (some centres not stated),inactive,inactive,inactive,inactive,inactive,inactive,,,,
COc1cc(C(=O)NC(=S)Nc2cccc(NC(=O)c3ccccc3)c2)cc(OC)c1OC,inactive,inactive,inactive,inactive,inactive,inactive,,,,
CCN(CCNC(=O)Nc1ccccc1Br)c1cccc(C)c1,inactive,inactive,inactive,2.67 µM (active),inactive,inactive,,,,
Nc1nc(Cl)nc2c1ncn2C1OC(CO)C(O)C1F (configuration not stated),inactive,inactive,inactive,inactive,inactive,inactive,,,,
CC(C)S(=O)(=O)Nc1ccc(F)c(C(=O)c2c[nH]c3ncc(-c4cccnc4)cc23)c1F,inactive,inactive,inactive,inactive,inactive,inactive,,,,
CC(=O)OC1CC(C)C2(CCC3(CC(=O)OC3O)O2)C2(C)CCCC(C)(C)C12 (configuration not stated),inactive,inactive,inactive,inactive,inactive,inactive,,,,
Cn1ncc(Cl)c1-c1cc(C(=O)N[C@H](CN)Cc2cccc(F)c2)sc1Cl,inactive,inactive,inactive,inactive,inactive,inactive,,,,
COc1ccc(-c2cc3onc(-c4ccncc4)c3c(=O)n2C)cc1,inactive,inactive,1.9 µM (active),inactive,inactive,inactive,,,,
C=C1C(=O)O[C@@H]2/C=C(\CO)CC/C=C(\CO)[C@H](OC(C)=O)C(OC(=O)C(C)CC)C12 (some centres not stated),inactive,inactive,inactive,inactive,inactive,inactive,,,,
CC(=O)CC(=O)Nc1ccc(Cl)c(C(F)(F)F)c1,inactive,inactive,inactive,inactive,inactive,inactive,,,,
Cc1sc2c(c1C)C(c1ccc(Cl)cc1)=N[C@@H](CC(=O)Nc1ccc(OCCOCCOCCOCCNc3cccc4c3C(=O)N(C3CCC(=O)NC3=O)C4=O)cc1)c1nnc(C)n1-2 (some centres not stated),inactive,inactive,inactive,inactive,inactive,inactive,,,,
C=C1C(=O)O[C@H]2C3=C(C)CCC[C@]3(C)C(=O)C[C@@H]12,inactive,inactive,inactive,inactive,inactive,inactive,,,,
C=C(C)C(=O)O[C@H]1[C@H]2C(=C)C(=O)O[C@@H]2C[C@@H](C)[C@@H]2O[C@@H]2C(=O)[C@](C)(O)[C@@H]1OC(=O)C(=C)C,inactive,inactive,inactive,inactive,inactive,inactive,,,,
COc1cc(NC(=O)c2cc(C3CC3)on2)c(OC)cc1Cl,inactive,inactive,inactive,inactive,inactive,inactive,,,,
O=C(Nc1cnc(Cl)nc1)c1ccc(F)c(F)c1,inactive,inactive,inactive,inactive,inactive,inactive,,,,
CC1(C)CN(C(=O)c2ccc(-c3cccc4nc(NC(=O)C5CC5)nn34)cc2)C1,inactive,inactive,inactive,inactive,inactive,inactive,,,,
